Experimental data: PubChem BioAssay AID862 (The Scripps Research Institute Molecular Screening Center, 2007)
About 1,700 (0.89%) of roughly 190,000 compounds were called active. This excerpt belongs to a sample that is enriched for actives. A number with no mark means an inactive call.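 How the source made its calls: active means inhibition above the mean inhibition across all screened compounds plus 3 SD (cut at about 44% in these data); inactive means the rest.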

assay: blockers of STAT3 transcriptional signaling – U3A cells, luciferase, luminescence, MLSCN library, primary screen (AID 862); conditions: IL-6 STAT3-luciferase reporter, at 5.5 µM, hits give high values;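 further: 0% = DMSO only wells and 100% = 100 µM nifuroxazide control wells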

For `CC1=CC(=Cc2sc3ccccc3[n+]2C)C=C(C)O1`, the inhibition was 81.6% (active).
In the case of `COc1cccc(-c2nc3ccc(N4CCN(C)CC4)cc3[nH]2)c1`, the inhibition is reported as 85.4% (active).

Compared with `COc1ccc(C(=O)CC2C(=O)N(C)C(=O)N(C)C2=O)cc1`, `Cc1c(C(=O)O)cccc1-n1c(C)cc(/C=C2\C(=O)NC(=O)N(c3ccc4c(c3)OCO4)C2=O)c1C` is lower in inhibition: 8.6% for the first, 2.2% for the second.

Compared with `Cc1cccc(-n2c(O)c(/C=N/N3CCOCC3)c(=O)[nH]c2=S)c1`, `O=C(CCCn1c(=O)[nH]c2cc(Cl)ccc2c1=O)N1CCC2(CC1)OCCO2` is higher in inhibition: -17.9% for the first, 14.5% for the second.

Compared with `Cc1nc2ccc(N3CCN(C)CC3)cc2nc1C`, `CN1CCN(c2cc(N3CCNCC3)ccc2[N+](=O)[O-])CC1` is higher in inhibition: -6.4% for the first, -1.6% for the second.

First: O=C(CN1CCCC1=O)NCCc1ccccc1
Second: N#Cc1ccc(Cn2cc(C(=O)c3ccco3)c3ccccc32)cc1
The inhibition of the first is lower: 3.6% for the first, 10.3% for the second.
